# Data: PubChem BioAssay (NCATS)
# Values joined by “and” are separate entries in the source; they are usually repeats but may differ in a detail not shown here. Equal entries are not always repeated. Inconclusive results are not listed. A number with no mark means an inactive call. Active and inactive are the calls of the source. The call rests on the fitted dose curve; in most records, active means well fitted activation curve with a large enough effect; inconclusive means small, poorly fitted or top-dose-only effect; inactive means no such curve, though single readings can be large or run the other way.
# Target: Cellular tumor antigen p53 (Homo sapiens) (UniProt P04637)
# Sequence (P04637 whole entry, looked up): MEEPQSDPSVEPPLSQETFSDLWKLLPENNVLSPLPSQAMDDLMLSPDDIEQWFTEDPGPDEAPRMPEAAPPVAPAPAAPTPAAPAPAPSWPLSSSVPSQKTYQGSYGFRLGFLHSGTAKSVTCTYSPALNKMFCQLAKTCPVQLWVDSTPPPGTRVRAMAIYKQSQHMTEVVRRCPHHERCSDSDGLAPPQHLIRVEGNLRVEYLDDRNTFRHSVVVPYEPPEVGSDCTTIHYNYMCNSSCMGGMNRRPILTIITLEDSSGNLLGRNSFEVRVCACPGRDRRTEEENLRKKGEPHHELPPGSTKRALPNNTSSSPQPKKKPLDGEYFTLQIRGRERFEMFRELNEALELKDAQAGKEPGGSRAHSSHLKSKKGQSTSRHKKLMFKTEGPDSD
# Assay: Primary qHTS for small molecule compounds that upregulate eGFP-tagged delta133p53alpha (in N-terminal) cells. (AID 2060322); further: nearly all actives have a fitted effect of over 75% in size;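 on activation: series mostly up to about 56 µM; 0% = DMSO vehicle and 100% = reference activator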
# Conditions: NCI-H358 eGFP-delta133p53alpha fluorescence, 24 h; activation: active compounds read high
# How it was run: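 NCI-H358 cells pre-induced 24 h with 10 ng/ml doxycycline to express N-terminal eGFP-delta133p53alpha, then dosed 24 h at 37C without doxycycline; fixed, Hoechst-stained, GFP intensity by laser scanning cytometry, normalized to DMSO (0%) and 57.5 uM 5-azacytidine (100%).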
# Potency means the concentration at half of the fitted maximal effect.
Compound,activation,Potency
O=C(Nc1ccc([N+](=O)[O-])cc1)Nc1ccc([N+](=O)[O-])cc1,-25.9%,–
CC(=O)Nc1ccc(OCC(O)CNC(C)C)cc1 (configuration not stated),-14.2%,–
COc1cnc(NS(=O)(=O)c2ccc(N)cc2)nc1,2.51% and 10.3%,–
CCCCC1C(=O)N(c2ccccc2)N(c2ccc(O)cc2)C1=O (configuration not stated),–,4.37 µM (active)
CC(O)=C(C#N)C(=O)Nc1ccc(C(F)(F)F)cc1,11.7%,–
N[C@H](C(=O)O)[C@@H](O)c1ccc(O)c(O)c1,5.02%,–
C[C@@H]1C[C@H]2[C@@H]3CCC4=CC(=O)C=C[C@]4(C)[C@@]3(F)[C@@H](O)C[C@]2(C)[C@@]1(O)C(=O)COC(=O)c1ccncc1,-8.37%,–
CC(C)(C)C1CCC(CC2=C(O)c3ccccc3C(=O)C2=O)CC1 (configuration not stated),-11.9%,–
CC(=O)Nc1ccc(C(=O)O)cc1,26.6%,–
CN1CC(=O)NC1=N,-5.08%,–
[O-][n+]1cccc(CO)c1,20.1%,–
C[C@H](NC(=O)C(C#N)=Cc1cccc(Br)n1)c1ccccc1,11.9%,–
CCOc1ncc(F)c(=O)[nH]1,3.95%,–
COc1cc(S(N)(=O)=O)cc(C(=O)O)c1OC,-2.82%,–
COCCOCC(OC)OC,-6.69%,–
O=C1c2c(O)cc(O)cc2O[C@H](c2cc(O)c(O)c(O)c2)[C@H]1O,-0.847%,–
CC(C)(Oc1ccc(Cl)cc1)C(=O)OCCCOC(=O)C(C)(C)Oc1ccc(Cl)cc1,-6.69%,–
